{
  "source": "PubChem BioAssay (NCI)",
  "note": "“And” between values parts separate entries of the source, which are not always exact repeats. Equal entries are not always repeated. About 83,000 compounds went through this panel and 20% of them were active in at least one assay; those are over-represented in the sample as a whole.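 Compound tested at a single concentration for 48 hours in 96-well plates; a percent growth value below 10 was scored as active.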 The source made the active and inactive calls.",
  "data": [
    {"system": "MDA-MB-468 breast", "assay": "NCI-60 one-dose screen, 48 h (100 = growth as untreated, 0 = no growth, -100 = all killed)", "conditions": "10 µM unless noted", "values": [
      {"smiles": "Cc1csc(NC(=O)c2sc3nc(-c4cccs4)ccc3c2N)n1", "growth": "82% (inactive)"},
      {"smiles": "CC(C)CCCC(=O)O", "growth": "90.8% (inactive)"},
      {"smiles": "Cc1ccc2nc(NC(=O)CSC(=S)N3CCN(C)CC3)sc2c1", "growth": "116% (inactive)"},
      {"smiles": "COc1ccc(-c2cc(-c3nnc(SCC(=O)Nc4ccc(/C(C)=N\\O)cc4)o3)c3ccccc3n2)cc1", "growth": "106% (inactive)"},
      {"smiles": "CCCCCCCCCCCCCCCCCBr", "growth": "99.8% (inactive)"},
      {"smiles": "COc1ccc2c(O)cc3c(c2c1)[C@H](CCl)CN3C(=O)c1cc2cc(NC(=O)CCN3CCOCC3)ccc2[se]1", "growth": "-25.3% (active)"},
      {"smiles": "Cc1cc2cc3ccc(N(C)C)cc3nc2cc1N", "growth": "-56.8% (active)"},
      {"smiles": "CCCCOc1nc2cc(Cl)ccc2cc1/C=C/c1cc(/C=C/c2cc3ccc(Cl)cc3nc2OCCCC)n(-c2ccccc2)n1", "growth": "92% (inactive)"},
      {"smiles": "CCN(CCNS(C)(=O)=O)c1ccc(N)c(C)c1", "growth": "56.5% (inactive) and 69.7% (inactive)"},
      {"smiles": "COc1cc2c(c(OC)c1OC)CCC(c1cccc(NC(=O)c3ccc(Br)cc3)c1)O2", "note": "(centres undefined)", "growth": "35.8% (inactive)"},
      {"smiles": "CN1Cc2c(cc(CN3CCCCC3)n2C)C(c2ccc(Br)cc2)C1", "note": "(centres undefined)", "growth": "56.2% (inactive)"},
      {"smiles": "O=C(Nc1ccc(-n2cc(-c3ccncc3)c(-c3ccc(O)c(Cl)c3)n2)cc1)Nc1cc(C(F)(F)F)cc(C(F)(F)F)c1", "growth": "37.1% (inactive)"},
      {"smiles": "O=c1[nH]c(=O)n(Cc2ccc(F)cc2)cc1F", "growth": "102% [50 µM] (inactive)"},
      {"smiles": "COc1cc(Cn2c(-c3ccccc3)c(Cl)c3c2-c2oncc2CC3)cc(OC)c1", "growth": "114% (inactive)"},
      {"smiles": "CCOc1ccccc1/C=N\\Nc1ccc(S(=O)(=O)c2ccc(N/N=C/c3ccccc3OCC)cc2)cc1", "growth": "96.8% (inactive)"},
      {"smiles": "CC(=O)N[C@@H](CCC(N)=O)C(=O)O", "growth": "108% (inactive)"},
      {"smiles": "O=NN(C(=O)NC1CCC(C(=O)O)CC1)C1CCC(C(=O)O)CC1", "note": "(centres undefined)", "growth": "96.1% (inactive)"},
      {"smiles": "CC(C)c1cccc(C#N)c1", "growth": "99.4% (inactive)"},
      {"smiles": "COc1cc(-c2c(-c3ccccc3)c[nH]c2C(=O)NCCCO)c(OC)c2c1OCO2", "growth": "102% (inactive)"},
      {"smiles": "C=CCn1c(SCC(=O)Nc2ccc(C(=O)/C=C/c3ccc(Cl)cc3)cc2)nnc1-c1ccccc1", "growth": "101% (inactive)"},
      {"smiles": "Nc1ccc(Cl)c([N+](=O)[O-])c1", "growth": "98.5% (inactive)"},
      {"smiles": "CC1(C)OC2[C@@H](CNC(=O)NC(=O)NC(=O)CI)O[C@@H](n3cnc4c(NC(=O)Nc5ccccc5)ncnc43)[C@H]2O1", "note": "(some centres undefined)", "growth": "64% (inactive)"},
      {"smiles": "COc1cc(OC)c(C(=O)/C=C/c2ccc(C#N)cc2)c(OC)c1", "growth": "-6.07% (active)"},
      {"smiles": "CC(=O)c1cccc(NS(=O)(=O)c2ccc(C)cc2)c1", "growth": "77.3% (inactive)"},
      {"smiles": "C=C1CC[C@@H]2C(C)(C)[C@H](O)CC[C@@]2(C)[C@@H]1COc1ccc2ccc(=O)oc2c1", "growth": "44.1% (inactive)"},
      {"smiles": "C=CC(=O)N1CC2(CCC(n3nc(-c4ccc(Oc5ccccc5)cc4)c4c(N)ncnc43)CC2)C1", "growth": "-58.1% (active)"},
      {"smiles": "C#Cc1nc(/C=C\\CCCCCCC(=O)NO)cs1", "growth": "23.1% (inactive)"},
      {"smiles": "COc1cc(/C=N/NC(=O)c2ccccc2Nc2cccc(C(F)(F)F)c2)ccc1O", "growth": "28.3% (inactive)"},
      {"smiles": "Cc1cc2nc(CN)[nH]c2cc1C", "growth": "103% (inactive)"},
      {"smiles": "Clc1cnc(Nc2ccc(OCCN3CCCC3)cc2)nc1NCc1ccco1", "growth": "16.6% (inactive)"},
      {"smiles": "CCN1CCN(Cc2ccc(Cc3ncc(F)c(-c4cc(F)c5nc(C)n(C(C)C)c5c4)n3)nc2)CC1", "growth": "80.6% (inactive)"},
      {"smiles": "COc1ccc(-c2cc(-c3cccc(NS(C)(=O)=O)c3)nc(N)c2C#N)cc1", "growth": "0.11% (active)"},
      {"smiles": "COc1cc2nc(-c3ccc(C#N)cc3)[nH]c(=O)c2cc1OC", "growth": "113% (inactive)"},
      {"smiles": "c1ccc(-c2c(-c3ccccc3)[n+](Cc3ccc4ccccc4c3)cn2Cc2ccc3ccccc3c2)cc1", "growth": "-85% (active)"},
      {"smiles": "CC(=O)Oc1csc(N(C(C)=O)c2cccc(C(F)(F)F)c2)n1", "growth": "92.1% (inactive)"},
      {"smiles": "CC(C)=CCCC(C)c1ccc(C)c2c1OCN(CC1CCNCC1)C2", "note": "(centres undefined)", "growth": "7.48% (active)"},
      {"smiles": "Cc1c(-n2nnc(-c3nc4ccccc4s3)c2N)c(=O)n(-c2ccccc2)n1C", "growth": "110% (inactive)"},
      {"smiles": "COC(=O)C1(C)CCC[C@]2(C)[C@H]3C[C@H]4C(C(C)C)=C[C@]3(CC[C@@H]12)[C@H]1[C@@H]4[C@@H](OCC#CCN2CCOCC2)CC[C@@H]1OCC#CCN1CCOCC1", "note": "(some centres undefined)", "growth": "80% (inactive)"},
      {"smiles": "Cc1cc(N/N=C/c2nc(-c3ccc(Cl)cc3)oc2C)c2cc(Br)ccc2n1", "growth": "-36.6% (active)"}
    ]}
  ]
}
